MEKK2mut PB1 HTS – signal of MEK5 binding to mutant human MEKK2 PB1 domain; bead flow cytometry, Alexa488-MEK5 binding to MEKK2 mutant; percent response, % at 10 µM; actives 0.35% (n = 290,000); in the data active = percent response above about 24%, passing the limit was not always enough
Mot1-301 SUMO – blocks SUMOylation pathway, rescuing yeast Mot1-301 growth. S. cerevisiae Mot1-301 growth rescue, ATP luminescence, 38.5C; percent above DMSO median, 100 means doubled. growth rescue, % at 18.8 µM. actives 1% (n = 320,000);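 active = every valid replicate shows activation above 250% relative to neutral control wells; inactive = the rest, any valid replicate at or below 250%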
MEKK3 PB1 HTS – modulators (inhibitors or enhancers) of MEK5 binding to human MEKK3 PB1 domain; Q99759; bead-based flow cytometry, Alexa488-MEK5 binding to MEKK3; actives lie on both sides; 0 = blocked by unlabeled MEK5, 100 = vehicle; AID 1529; binding response (% of control), % at 10 µM; actives 1.4% (n = 290,000);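 active = binding response more than 3 SD above or below the average of its plate-row segment, actives on both sides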;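 also: Alexa488 bead fluorescence after subtracting the streptavidin-only scavenger bead signal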
CHT allo act – allosteric activators of human choline transporter CHT. B-score at 10 µM. actives 0.49% (n = 310,000). AID 488977. CHT-expressing cells, membrane potential dye, choline EC20; active compounds read high; LV-AA mutant CHT in HEK293 cells. Q9GZV3;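 active = initial fluorescence not abnormally high and integrated response B-score, plate-corrected, over 3 SD above library mean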
Target sequence (Q9GZV3 whole entry, looked up): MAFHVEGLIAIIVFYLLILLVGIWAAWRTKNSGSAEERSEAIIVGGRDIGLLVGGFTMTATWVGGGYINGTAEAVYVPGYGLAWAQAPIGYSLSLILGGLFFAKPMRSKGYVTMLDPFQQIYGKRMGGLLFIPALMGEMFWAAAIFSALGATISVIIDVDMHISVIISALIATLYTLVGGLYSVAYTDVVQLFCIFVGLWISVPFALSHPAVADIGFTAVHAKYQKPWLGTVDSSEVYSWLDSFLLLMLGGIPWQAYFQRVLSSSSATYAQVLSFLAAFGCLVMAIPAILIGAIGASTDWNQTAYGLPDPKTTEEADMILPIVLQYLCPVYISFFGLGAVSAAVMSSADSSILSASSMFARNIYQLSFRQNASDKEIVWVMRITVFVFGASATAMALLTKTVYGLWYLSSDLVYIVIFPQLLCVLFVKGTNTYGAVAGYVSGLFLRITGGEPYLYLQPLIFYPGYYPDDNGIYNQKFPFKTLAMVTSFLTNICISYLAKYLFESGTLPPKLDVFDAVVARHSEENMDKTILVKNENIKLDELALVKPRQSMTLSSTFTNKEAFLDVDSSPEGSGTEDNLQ
CHT block – human CHT choline transport inhibition. Q9GZV3. CHT-expressing cells, membrane potential dye, choline response; active compounds read low. B-score at 10 µM. actives 0.86% (n = 310,000). AID 488975;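 active = B-score over 3 SD under the library average, and starting fluorescence ratio not unusually high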;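 also: choline stimulus applied at its EC90 after an EC20 pre-addition; B-score computed on integrated fluorescence ratio after choline addition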
MEKK2wt PB1 HTS – raises or lowers MEK5 binding to wildtype human MEKK2 PB1 domain; Q9Y2U5; bead flow cytometry, Alexa488-MEK5 binding to MEKK2 WT; actives lie on both sides; binding response (% of control), % at 10 µM; actives 1.1% (n = 290,000); AID 1531; in the data active = binding response below about 67% or above about 130%
Yeast Mot1 SUMO – yeast SUMO pathway inhibition in dose response | shares compounds with Mot1-301 SUMO | S. cerevisiae Mot1-301 galactose growth, ATP luminescence, 24 h; -100 = growth of slx-deleted rescue strain | growth activity, percent, % at 42 µM | 2,300 tested, under 10 active | AID 493004;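 active = Signal drops as the depositor expects, and the fitted half-maximal dose is no more than ten times the top valid tested dose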;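 also: more negative values mean stronger growth rescue toward the control strain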
Large screens that a line does not name were inactive (follow-up assays come after a bar, where shown). Most compounds without a hit are left out; they make up all but 4.1% or so of the library.

CCOc1ccc(CCNC(=O)c2sc3nc4n(c(=O)c3c2C)CCC4)cc1	none
COc1ccc(/C=C/C(=O)OCC(=O)NCc2ccccc2Cl)cc1OC	none (no result: MEKK2mut PB1 HTS, MEKK3 PB1 HTS, CHT allo act, CHT block, MEKK2wt PB1 HTS)
CC1CCN(CC(=O)Nc2ccc(Cl)cc2[N+](=O)[O-])CC1	none
CN1CC2(C)OC(=O)C(Cl)=C2CC1c1ccccc1 (stereo not drawn)	Mot1-301 SUMO 431 | Yeast Mot1 SUMO inactive
Cc1[nH]c2ccccc2c1/C=N/NC(=O)c1cccc(Br)c1	MEKK2mut PB1 HTS 64, Mot1-301 SUMO 497, MEKK2wt PB1 HTS 42 | Yeast Mot1 SUMO inactive
CC1(C)NC(=O)N(CC(=O)O)C1=O	Mot1-301 SUMO 574 | Yeast Mot1 SUMO inactive
C#CCn1c(=NC(=O)CN2C(=O)CCC2=O)sc2cccc(OC)c21	Mot1-301 SUMO active | Yeast Mot1 SUMO inactive
Cc1cc(=O)n2[nH]c(-c3ccc(F)cc3)nc2n1	Mot1-301 SUMO 551 | Yeast Mot1 SUMO inactive
Cc1ccc(N2CC(NC(=O)C(=O)c3c(C)[nH]c4ccccc34)CC2=O)cc1C (stereo not drawn)	none (no result: MEKK2mut PB1 HTS, MEKK3 PB1 HTS, MEKK2wt PB1 HTS)
NC(=O)c1cccc2cc3ccccc3cc12	Mot1-301 SUMO 625 | Yeast Mot1 SUMO inactive
O=C(Nc1ccc(Cc2ccncc2)cc1)c1ccc(N2CCOCC2)c([N+](=O)[O-])c1	none
O=C(NCc1ccccn1)C1Nc2ccc(C(F)(F)F)cc2C2C=CCC12 (stereo not drawn)	Mot1-301 SUMO 562 | Yeast Mot1 SUMO inactive
CC(C)COc1cccc(-c2cc(C(=O)Nc3ccon3)c3ccccc3n2)c1	none
O=C1CN(C(=O)c2c(F)cccc2F)C(c2ccc(F)cc2)c2cc(F)ccc2N1 (stereo not drawn)	Mot1-301 SUMO 677 | Yeast Mot1 SUMO inactive
CCOC(=O)NC(=O)/C(N=Nc1cc(C)cc(C)c1)=C(\C)O	none
COc1ccc(C(=O)NCCSc2ccc(C)cc2)cc1	Mot1-301 SUMO 470 | Yeast Mot1 SUMO inactive
CC(C)C(O)(C(=O)NNc1ccccc1)C(C)C	Mot1-301 SUMO 583 | Yeast Mot1 SUMO inactive
Cc1ccc(S(=O)(=O)NN2C(=O)c3ccccc3NC2c2ccccc2F)cc1 (stereo not drawn)	Mot1-301 SUMO 429 | Yeast Mot1 SUMO inactive
CCn1c(SCC(=O)OC)nnc1-c1ccncc1	Mot1-301 SUMO 825 | Yeast Mot1 SUMO inactive
CC(C)(C)NC(=O)CN(C(=O)CCC(=O)Nc1nccs1)c1ccc2c(c1)OCCO2	Mot1-301 SUMO 543 | Yeast Mot1 SUMO inactive
CC(C)n1c(SCC(=O)Nc2nncs2)nnc1-c1ccco1	none
CC(=O)Nc1ccc(S(=O)(=O)N(C)CC(=O)OCC(=O)N(C)c2ccccc2)cc1	none
COc1ccc2[nH]cc(CCNS(=O)(=O)c3ccc(C)cc3)c2c1	Mot1-301 SUMO 484 | Yeast Mot1 SUMO inactive
COc1ccccc1CCNC(=O)/C(=C/c1cccnc1)NC(=O)c1ccccc1	Mot1-301 SUMO 391 | Yeast Mot1 SUMO inactive
c1ccc(-c2cc3cc4c(cc3cn2)OCO4)cc1	Mot1-301 SUMO 528 (no result: MEKK2mut PB1 HTS, MEKK3 PB1 HTS, CHT allo act, CHT block, MEKK2wt PB1 HTS) | Yeast Mot1 SUMO inactive
On1c(-c2ccccc2Cl)nc2ncccc21	Mot1-301 SUMO 498 | Yeast Mot1 SUMO inactive
COCCn1c(=NC(=O)/C=C/c2ccccc2)sc2cc(NC(C)=O)ccc21	none (no result: Mot1-301 SUMO)
O=c1cc(-c2ccccc2)nc(N2CCN(Cc3ccccc3)CC2)[nH]1	Mot1-301 SUMO 479 | Yeast Mot1 SUMO inactive
Brc1ccc(-c2csc(/N=C/N3CCCC3)n2)cc1	none
O=C(NCc1cccc(OC(F)(F)F)c1)c1ccc2c(c1)S(=O)(=O)c1cc(Cl)ccc1C2=O	none (no result: MEKK2mut PB1 HTS, MEKK3 PB1 HTS, CHT allo act, CHT block, MEKK2wt PB1 HTS)
O=C(/C=C/c1ccc(F)cc1)NCC1(c2ccccc2)CCOCC1	Mot1-301 SUMO 542 | Yeast Mot1 SUMO inactive
Cc1nc(NC(=O)c2ccccc2)sc1-c1csc(NCc2ccccc2)n1	none
CCOC(=O)C1=C(C)NC(SCC(=O)OC)=C(C#N)C1c1ccc(C(=O)OC)cc1 (stereo not drawn)	none
O=C(OCCN1CCN(C2=NS(=O)(=O)c3ccccc32)CC1)c1cccc(Br)c1	none
CNC(=S)Nc1ccc(C23CC4CC(CC(C4)C2)C3)cc1	none
O=C(Nc1cccc2cccnc12)c1ccc(Cl)cc1Cl	none
CC1CCN(c2ccc(NC(=O)c3ccc(Br)o3)cc2)CC1	none
CCC1CCCCN1S(=O)(=O)c1ccc(NC(=O)c2ccncc2)cc1 (stereo not drawn)	none
CCn1c(SCC(=O)Nc2ccc(NC(=O)c3ccco3)cc2)nnc1-c1cccs1	Mot1-301 SUMO active | Yeast Mot1 SUMO inactive
c1ccc(OCCCc2nc(-c3cccnc3)no2)cc1	Mot1-301 SUMO 456 | Yeast Mot1 SUMO inactive
CCOc1ccccc1N1CCN(C(=O)c2cn(CC3CCCCC3)nn2)CC1	none
O=C(CC(=O)NCc1ccccc1)NCc1ccccc1	none
Cc1ccc(S(=O)(=O)/N=C(/Nc2ccc([N+](=O)[O-])cc2[N+](=O)[O-])c2ccccc2)cc1	Mot1-301 SUMO 415 (no result: MEKK2mut PB1 HTS, MEKK3 PB1 HTS, CHT allo act, CHT block, MEKK2wt PB1 HTS) | Yeast Mot1 SUMO inactive
COc1ccc(C)cc1NC(=S)N1CCN(c2ccccn2)CC1	Mot1-301 SUMO 513 | Yeast Mot1 SUMO inactive
CCc1ccc(S(=O)(=O)NCc2cccnc2)cc1	Mot1-301 SUMO 571 | Yeast Mot1 SUMO inactive
COc1ccc(C(OC(=O)c2ccco2)C(=O)NCc2ccco2)cc1 (stereo not drawn)	none
Cc1cc(C(F)(F)F)nc(SCC(=O)Nc2cc(C)on2)n1	Mot1-301 SUMO active | Yeast Mot1 SUMO inactive
Cc1cc(Cl)c2oc(C(=O)NC3CCC(O)CC3)c(C)c2c1 (stereo not drawn)	Mot1-301 SUMO active | Yeast Mot1 SUMO inactive
Clc1cccc(-c2ccc3ncnc(NCc4cccs4)c3c2)c1	none (no result: MEKK2mut PB1 HTS, MEKK3 PB1 HTS, CHT allo act, CHT block, MEKK2wt PB1 HTS)
Cc1ncc(CO)c(CNc2ccc(Oc3ccccc3)cc2)c1O	none
C/C(=N\NC(=O)c1nnn(-c2nonc2N)c1C(C)C)c1cc(C)sc1C	none
Cc1nn(CC(N)=O)c(=O)c2ccccc12	Mot1-301 SUMO 482 | Yeast Mot1 SUMO inactive
S=C(c1ccc(N2CCOCC2)cc1)N1CCCCC1	Mot1-301 SUMO 367 | Yeast Mot1 SUMO inactive
CCC(C)NC(=O)C1(O)c2cc(Br)ccc2NC(=O)N1c1cccc(OC)c1 (stereo not drawn)	none
OC(COc1ccccc1)Cn1c2ccccc2c2ccccc21 (stereo not drawn)	Mot1-301 SUMO 374 | Yeast Mot1 SUMO inactive
O=C1CC(=O)C(n2cncn2)C(c2ccc(Cl)cc2Cl)C1 (stereo not drawn)	Mot1-301 SUMO active | Yeast Mot1 SUMO inactive
CCN(CC(=O)NCc1ccc(F)cc1)C(=O)c1ccc2c(c1)OCO2	none (no result: MEKK2mut PB1 HTS, MEKK3 PB1 HTS, CHT allo act, CHT block, MEKK2wt PB1 HTS)
